This is part of a sample that, as a whole, favours compounds with a hit. Of some 83,000 tested, about 20% had one in any assay.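 The endpoint reported here, percent growth, reads 100 for growth as untreated, 0 for no net growth and -100 for all cells dead.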 Values without a mark were called inactive. Activity calls are given as the source filed them. How the source made its calls: active means growth percent below 10; inactive means the rest.
Assays:
Test in all cases: NCI-60 one-dose screen, 48 h (100 = growth as untreated, 0 = no growth, -100 = all killed)
Settings in all cases: 10 µM unless noted
NCI-H23 lung = tested on: NCI-H23 lung
NCI-H226 lung = tested on: NCI-H226 lung
NCI-H322M lung = tested on: NCI-H322M lung
HOP-62 NSCLC = tested on: HOP-62 NSCLC
NCI-H460 lung = tested on: NCI-H460 lung
HOP-92 NSCLC = tested on: HOP-92 NSCLC
NCI-H522 lung = tested on: NCI-H522 lung
A549/ATCC NSCLC = tested on: A549/ATCC NSCLC
786-0 renal = tested on: 786-0 renal
COLO 205 colon = tested on: COLO 205 colon
DU-145 prostate = tested on: DU-145 prostate
K-562 leukemia = tested on: K-562 leukemia
MALME-3M melanoma = tested on: MALME-3M melanoma
MDA-MB-231 breast = tested on: MDA-MB-231 breast
RXF 393 renal = tested on: RXF 393 renal
SF-268 CNS = tested on: SF-268 CNS
SF-295 CNS = tested on: SF-295 CNS
SF-539 CNS = tested on: SF-539 CNS
UACC-257 melanoma = tested on: UACC-257 melanoma
M14 melanoma = tested on: M14 melanoma

SMILES | growth (NCI-H23 lung) | growth (NCI-H226 lung) | growth (NCI-H322M lung) | growth (HOP-62 NSCLC) | growth (NCI-H460 lung) | growth (HOP-92 NSCLC) | growth (NCI-H522 lung) | growth (A549/ATCC NSCLC) | growth (786-0 renal) | growth (COLO 205 colon) | growth (DU-145 prostate) | growth (K-562 leukemia) | growth (MALME-3M melanoma) | growth (MDA-MB-231 breast) | growth (RXF 393 renal) | growth (SF-268 CNS) | growth (SF-295 CNS) | growth (SF-539 CNS) | growth (UACC-257 melanoma) | growth (M14 melanoma)
CCN(CC)CCCCNc1c2ccc(Cl)cc2nc2ccc(OC)cc12 | -42.8% (active) | -53.7% (active) | -30.4% (active) | 2.75% (active) | -23.8% (active) | -30.7% (active) | -37.4% (active) | 9.02% (active) | -16.6% (active) | -52% (active) | -2.29% (active) | -19% (active) | -65.6% (active) | -52.4% (active) | -61% (active) | -23.1% (active) | -58.7% (active) | -83% (active) | -37.1% (active) | -71.3% (active)
CON1C(=O)CC[C@]2(C)[C@H]3CC[C@@H]4C([C@@]5(C)CCC(=O)O5)CC[C@@]4(C)[C@]3(C)CC[C@H]2C1(C)C (stereo not given in full) | 95.6% | 94.9% | 108% | 98.4% | 103% | 95.3% | 85.9% | 102% | 100% | 124% | 107% | 83% | 105% | 96.5% | 98% | 97.4% | 104% | 99.8% | 107% | 97%
CC(C)(C)c1cc(/C=N\NC(=O)/C=C/C=C/c2ccc3c(c2)OCO3)c(O)c(C(C)(C)C)c1 | 90.5% | 75.9% | 63.5% | 66.8% | 39.6% | 88.5% | 80.1% | 87.5% | 85.4% | 94% | 56% | 59.9% | 71.3% | 79% | 94.6% | 67.4% | 92.9% | 87.5% | 88% | 73.3%
CCOC(=O)c1sc2nc(-c3cccc(OC)c3)nc(N3CCOCC3)c2c1C | 93.5% | 79.5% | 94.4% | 110% | 101% | 80.3% | 85.8% | 84% | 92.8% | 108% | 101% | 97.2% | 117% | 95% | 95.6% | 88.4% | 99.5% | 98.8% | 115% | 120%
CNC(=O)c1cc(Oc2ccc(NC(=O)Nc3ccc(Cl)c(OC(F)(F)F)c3)c(F)c2)ccn1 | 7.09% (active) | 31.5% | 71.7% | 39% | 37.4% | 28.9% | 5.56% (active) | 24.7% | 58% | 6.8% (active) | 56.7% | 6.83% (active) | 1.66% (active) | 35.3% | 82.3% | 45.2% | 21.3% | 50.6% | 1.86% (active) | 4.35% (active)
COc1ccc(-n2nc(C)c3c(Nc4ccc(NC(=O)Nc5cc(C(F)(F)F)ccc5F)cc4)ncnc32)cc1 | 32.7% | 73.8% | 11% | -38.6% (active) | 13.7% | 32.9% | -12% (active) | 22.9% | 11.3% | 15.2% | 63.6% | 6.88% (active) | 38.9% | -9.99% (active) | -13.2% (active) | 42.6% | -32.1% (active) | 16.8% | 45% | -29.6% (active)
O=C1NC(=O)C(c2ccc(Cl)cc2Cl)N1 (stereo not given) | 100% | 103% | 100% | 111% | 95.2% | 107% | 93.8% | 101% | 110% | 125% | 112% | 102% | 106% | 101% | 117% | 106% | 110% | 115% | 112% | 106%
c1ccc(-c2cc3n4c(-c5ccccc5)nn(-c5ccccc5)c4cnc-3n2)cc1 | 58.1% | 73.4% | 23.6% | 102% | 54.9% | 51.2% | 9.2% (active) | 31.3% | 75.5% | 75.1% | 38.6% | 104% | 60.1% | 36.2% | -16.1% (active) | 46.1% | 30.7% | 48% | 22.1% | 71.4%
